From PubChem BioAssay (EPA / NIEHS) come the findings set out here.

Test [1] can be described thus: Tanguay_ZF_120hpf_NC_legacy: (Legacy) Oregon State University Tanguay Lab 120 Hour Post-fertilization zebrafish Assay for Notochord and Tail Malformation (AID 2283656). In a few lines:
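Dechorionated Tropical 5D wild-type zebrafish embryos, one per well from 6 hpf, statically exposed to 120 hpf at 28C in 0.64% DMSO final. Notochord distortion scored present/absent by brightfield; dead embryos excluded.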

Read-out in test [2]: ABC Transporter (ABCB1), ABCB1 (gene 5243)
Kind of test: CLD_ABCB1_6hr: CellzDirect (CLD) Gene Expression Assay for ABC Transporter (ABCB1) at 6 hours (AID 2283659).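 Also: hits raise ABCB1 transcript above the DMSO vehicle baseline.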 In a few lines: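 Primary human hepatocytes (two donor preparations) dosed daily for two days with chemicals at multiple concentrations, 0.2% DMSO vehicle; harvested 6 h post-dose. ABCB1 mRNA induction quantified by qNPA chemiluminescence; gain-of-signal fitted versus DMSO.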

Read-out in test [3]: xenobiotic metabolism (CYP1A1), CYP1A1 (gene 1543)
The experiment in a line: CLD_CYP1A1_6hr: CellzDirect (CLD) Gene Expression Assay for xenobiotic metabolism (CYP1A1) at 6 hours (AID 2283661).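 As to AC50: potency for transcript induction above DMSO vehicle baseline.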 The method in brief:
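Primary human hepatocytes from two donors, compound versus 0.2% DMSO vehicle. CYP1A1 mRNA measured 6 h after dosing by quantitative nuclease protection assay with chemiluminescent read-out; induction fitted relative to DMSO, cytotoxicity flagged by microscopy.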

Test [4] relates to Thyroperoxidase (TPO), gene 54314. Kind of test: CCTE_Simmons_AUR_rTPO: CCTE's Amplex UltraRed Assay for Thyroperoxidase (TPO) Inhibition, Simmons Lab (AID 2283662).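 As to AC50: potency for loss of signal meaning inhibition of peroxidase activity.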 In a few lines: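 Cell-free peroxidase activity assay using rat thyroid gland microsomes with excess H2O2 (300 uM) and 25 uM Amplex UltraRed. Compounds tested from 5 nM to 87.5 uM; fluorescence measured after 30 min at 37C, analysed relative to DMSO baseline.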

Test [5] can be described thus: CCTE_Simmons_CellTiterGLO_HEK293T: Viability Assessment in CCTE's Assays for Thyroperoxidase (TPO) Inhibition, Simmons Lab (AID 2283665).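 As to AC50: cells exposed to compound for 24 h before readout; actives reduce ATP signal below DMSO vehicle meaning cytotoxicity.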 In a few lines:
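HEK293T cells in DMEM with 1% FBS, dosed 24 h at 37C with 8 concentrations, 5 nM–87.5 uM final, 0.5% DMSO. ATP measured by CellTiter Glo luminescence; loss of signal vs DMSO, three biological replicates.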
In general terms: ATP-based viability assays read luminescence as a measure of living cells.

Test [6] in a line: Tanguay_ZF_120hpf_TR_legacy: (Legacy) Oregon State University Tanguay Lab 120 Hour Post-fertilization zebrafish Assay for Touch Response (AID 2283667). The method in brief:
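Tropical 5D wild-type zebrafish embryos were exposed statically in sealed, foil-covered plates at 28C until 120 hpf, with 0.64% (vol/vol) final DMSO. Touch response was scored as present or absent; embryos that died were not scored.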

Read-out in test [7]: xenobiotic metabolism (CYP1A2), CYP1A2 (gene 1544)
Kind of test: CLD_CYP1A2_6hr: CellzDirect (CLD) Gene Expression Assay for xenobiotic metabolism (CYP1A2) at 6 hours (AID 2283663). In a few lines:
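Primary human hepatocytes from two donor preparations, dosed daily with multiple concentrations in 0.2% DMSO and harvested at 6 h. CYP1A2 mRNA induction measured by chemiluminescent qNPA, gain of signal fitted against DMSO; cytotoxicity flagged morphologically.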

Read-out in test [8]: solute carrier (SLC10A1), SLC10A1 (gene 6554)
Kind of test: LTEA_HepaRG_SLC10A1: Life Technologies and Expression Analysis (LTEA) Assay for solute carrier (SLC10A1) using HepaRG (AID 2283657; active = hit-call score of the fitted dose curve at least 0.9, where 1 is the maximum; inactive = score below 0.9). The conditions noted are these: mRNA level, 48 h; actives raise or lower the signal. Here is the method:
LTEA_HepaRG is a cell based, multiplexed-readout assay that uses HepaRG, a human liver cell line, with measurements taken at 48 hours after chemical dosing on a 96-well plate.LTEA_HepaRG_SLC10A1 is one of 102 assay component(s) measured in the LTEA HepaRG cell culture assay. It is a marker of NR mediated transport.Data from the assay component LTEA_HepaRG_SLC10A1 was analyzed into 1 endpoint. This assay endpoint, LTEA_HepaRG_SLC10A1, was analyzed with bidirectional fitting relative to DMSO as the negative control and baseline of activity. Using a type of inducible reporter, measures of mRNA induction for gain or loss-of-signal activity can be used to understand regulation of transcription factor activity. To generalize the intended target to other relatable targets, this assay endpoint is annotated to the transporter intended target family, where the subfamily is sodium/bile acid cotransporter.
A total of 1060 chemcials from the ToxCast library were tested in eight-point concentration-response experiments. Cell culture and cytotoxicity assays were conducted at Thermo Fisher Scientific's Custom Services facility (Madison, WI). A single lot of human HepaRG cells (Thermo Fisher Scientific, Frederick, MD) was used for the cell culture experiments. 96-well format collagen type I coated plates of human HepaRG cells were prepared using established methods. Briefly, cryopreserved HepaRG cells were thawed, plated at a density of approximately 100,000 cells/well in HepaRG Thaw, Plate, and General Purpose media (HPRG770, Thermo Fisher Scientific), and incubated for 48 hours. […] Fluidigm's 96.96 Dynamic ArrayTM (Fluidigm, Amsterdam, the Netherlands) technology was used for gene expression analyses by quantitative reverse transcription polymerase chain reaction (qRT-PCR, performed by Quintiles/Expression Analysis, Durham, NC)89. […]

Read-out in test [9]: matrix metalloproteinase-1 (MMP1), MMP1 (gene 4312)
Kind of test: LTEA_HepaRG_MMP1: Life Technologies and Expression Analysis (LTEA) Assay for matrix metalloproteinase-1 (MMP1) using HepaRG (AID 2283658; active = hit-call score of the fitted dose curve at least 0.9, where 1 is the maximum; inactive = score below 0.9). The conditions noted are these: mRNA level, 48 h; actives raise or lower the signal. In a few lines: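 Differentiated human HepaRG cells, 48 h post-plating in serum-free induction medium, were exposed 48 h to eight half-log concentrations topping at 100 uM in 0.5% DMSO, duplicate. MMP1 mRNA measured by Fluidigm TaqMan qRT-PCR, normalized to ACTB, GAPDH, POLR2A; bidirectional fits versus DMSO.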

Read-out in test [10]: Cytochrome P450 (CYP24A1_1), CYP24A1 (gene 1591)
Kind of test: LTEA_HepaRG_CYP24A1_1: Life Technologies and Expression Analysis (LTEA) Assay for Cytochrome P450 (CYP24A1_1) using HepaRG (AID 2283671; active = hit-call score of the fitted dose curve at least 0.9, where 1 is the maximum; inactive = score below 0.9). The conditions noted are these: mRNA level, 48 h; actives raise or lower the signal. In a few lines:
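HepaRG, 48 h exposure, 8-pt half-log series from 100 uM in 0.5% DMSO, duplicates. Readout: TaqMan qRT-PCR of CYP24A1 mRNA, housekeeping-normalized (ACTB/GAPDH/POLR2A). Bidirectional curve fit vs DMSO baseline.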

The structures appear in SMILES notation. Values joined by “and” are separate entries in the source; they are usually repeats but may differ in a detail not shown here. Equal values may be shown once. Records with an inconclusive call do not appear. Where a structure was tested more than once in an assay, its records may differ in their call. Active and inactive are the calls of the source. The calls were made as follows, unless noted: active = hit-call score of the fitted dose curve at least 0.9, where 1 is the maximum; inconclusive = response in the unintended direction; inactive = score below 0.9.

As for `CC1COC(Cn2cncn2)(c2ccc(Oc3ccc(Cl)cc3)cc2Cl)O1` (configuration not stated), the result in test [1], in test [2], in [3], in test [4] and in test [6] was inactive. Also, the AC50 in test [5] is 27.9 µM (active).

As for `Oc1ccccc1-c1ccccc1`, the compound was classed as inactive in test [1], in test [2] and in test [6]. Besides, the AC50 is 35.2 µM (active) in [4] and 97.1 µM (active) in test [5].

Consider `COP(=S)(OC)Oc1nc(Cl)c(Cl)cc1Cl`, for which the compound was called inactive in test [1] and in test [2]. The AC50 in test [3] was 5.29 µM (active); in [4], 4.62 µM (active); in test [5] it was 85.6 µM (active); in test [6], 97.7 µM (active).

In the case of `Cc1c(F)c(F)c(COC(=O)C2C(/C=C(\Cl)C(F)(F)F)C2(C)C)c(F)c1F` (configuration not stated), the call in test [1], in test [2], in [3] and in test [7] was inactive. In test [6], the AC50 was 3.23 µM (active).

For `C=CC1(C)OC(=O)N(c2cc(Cl)cc(Cl)c2)C1=O` (configuration not stated), the outcome in test [1], in test [9], in [6] and in [10] was inactive. Besides, the values for the AC50 in test [8] and in test [3] were 77.2 µM (active) and 1.47 µM (active), respectively.

Consider `CCOC(=O)C(Cl)Cc1cc(-n2nc(C)n(C(F)F)c2=O)c(F)cc1Cl` (configuration not stated), for which the call in test [1], in test [2] and in test [7] was inactive. Also, the AC50 was 0.375 µM (active) in test [3] and 17 µM (active) in test [6].

As for `COC(=O)c1ccccc1C(=O)OC`, the outcome in test [1], in test [2], in [3] and in test [6] was inactive.

In the case of `CCCN(CCC)c1c([N+](=O)[O-])cc(S(N)(=O)=O)cc1[N+](=O)[O-]`, the outcome in [1], in test [2], in test [4], in test [7] and in test [6] was inactive. Also, in test [5], the AC50 is 27.1 µM (active) [middle of 5 runs].

As for `CCCCNC(=O)n1c(NC(=O)OC)nc2ccccc21`, the result in test [1], in [2], in [4] and in test [5] was inactive. Further, the results for the AC50 in test [3] and in test [6] were 3.66 µM (active) and 19.2 µM (active), respectively.

As to `C=CCC1=C(C)[C@@H](OC(=O)[C@@H]2[C@@H](C=C(C)C)C2(C)C)CC1=O`, the result in test [1], in test [2], in [3] and in [6] was inactive. Further, the figures for the AC50 in [4] and in [5] were 54 µM (active) and 42.5 µM (active), respectively.

`OC(c1ccc(Cl)cc1)(c1cncnc1)c1ccccc1Cl` (configuration not stated): the outcome in test [1], in test [2], in [3], in test [6] and in test [10] was inactive. In addition, the values for the AC50 in [8] and in test [9] were 24.1 µM (active) and 59.8 µM (active), respectively.

For `CO/C=C(/C(=O)OC)c1ccccc1Oc1cc(Oc2ccccc2C#N)ncn1`, the compound was classed as inactive in [1], in test [9], in test [2], in [6] and in [10]. Also, the AC50 in test [8] is 78.6 µM (active); in test [6], 4.04 µM (active).

On to `COC(=O)C(C)Oc1ccc(Oc2ccc(Cl)cc2Cl)cc1` (configuration not stated), for which the result in test [1], in [2] and in [6] was inactive. For the same compound, the AC50 in [3] was 3.97 µM (active) and 4.59 µM (active).

Consider `COc1nc(NC(C)C)nc(NC(C)C)n1`, for which the outcome in test [1], in [2] and in [6] was inactive. Moreover, the AC50 in [3] was 3.97 µM (active).

With `N#CC(CCc1ccc(Cl)cc1)(Cn1cncn1)c1ccccc1` (configuration not stated), the call in test [1], in [2] and in [6] was inactive. Moreover, the AC50 in [3] was 1.89 µM (active).

Regarding `COc1cnc(OC)n2nc(NS(=O)(=O)c3c(OCC(F)F)cccc3C(F)(F)F)nc12`, the outcome in test [1] and in test [2] was inactive. In addition, in test [3], the AC50 was 0.121 µM (active).

As to `C=CCC1=C(C)C(OC(=O)C2C(C=C(C)C)C2(C)C)CC1=O` (configuration not stated), the outcome in test [1], in [2], in test [3] and in [6] was inactive. In addition, the concentration at half-maximal activity (AC50) in [4] is 33.6 µM (active); in [5], 54.1 µM (active).

Regarding `CCCC1COC(Cn2cncn2)(c2ccc(Cl)cc2Cl)O1` (configuration not stated), the outcome in test [1], in test [2] and in [4] was inactive. For the same compound, the AC50 in test [3] was 6.32 µM (active); in test [5] it was 79.7 µM (active); in test [6] it was 9.51 µM (active).

Regarding `Cc1ccc(-c2c(Cl)nc(C#N)n2S(=O)(=O)N(C)C)cc1`, the call in test [1], in test [2] and in test [6] was inactive. In addition, the AC50 in test [3] is 0.105 µM (active).

Regarding `N#Cc1nn(-c2c(Cl)cc(C(F)(F)F)cc2Cl)c(N)c1S(=O)C(F)(F)F` (configuration not stated), the result in test [1], in test [2] and in test [6] was inactive.

With `N#Cc1cc(Br)c(O)c(Br)c1`, the call in test [1], in test [2], in [3] and in [6] was inactive.

On to `CCOC(=O)CC(SP(=S)(OC)OC)C(=O)OCC` (configuration not stated), for which the call in test [1], in [2] and in [5] was inactive. Also, the AC50 in test [3] is 3.97 µM (active); in [4] it was 3.4 µM (active); in [6], 26.5 µM (active).

`CCCCOC(=O)c1ccccc1C(=O)OCCCC`: the compound was classed as inactive in test [1], in test [2] and in [6]. Besides, the AC50 in test [3] is 3.36 µM (active) and 5.18 µM (active).

On to `CCNc1nc(Cl)nc(NC(C)C)n1`, for which the result in [1], in test [2] and in test [6] was inactive. The AC50 in test [3] was 2.19 µM (active).

With `CN(C)C(=S)SSC(=S)N(C)C`, the compound was classed as inactive in test [1], in [2] and in test [4]. The AC50 is 40.2 µM (active) in [5] and 3.26 µM (active) in test [6].

As for `CCCCNC(=O)OCC#CI`, the call in [1], in [2], in test [3] and in test [6] was inactive. In addition, the AC50 in [3] is 0.851 µM (active).

As for `CCCCC(CC)COC(=O)c1ccccc1C(=O)OCC(CC)CCCC` (configuration not stated), the outcome in [7] was inactive.

In general, AC50 refers to the concentration giving half of the maximal activity seen.
